Measured values reported in PMC4336329 (PLoS ONE, 2015).
The whole screen tested about 310,000 compounds, of which about 14,000 (4.5%) showed an effect of 50% or more. The effect is printed as a negative number. The entries come from a sample that favours strong results as a whole.

molecular target: human ether-à-go-go-related gene (hERG) potassium channel (human, UniProt Q12809); experiment: primary screen, population patch clamp on CHO cells stably expressing hERG; higher = less effect of the substance
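Also: peak tail current of the secondary pulse compared with the same well before compound.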

Sequence of human ether-à-go-go-related gene (hERG) potassium channel (Q12809 whole entry, looked up): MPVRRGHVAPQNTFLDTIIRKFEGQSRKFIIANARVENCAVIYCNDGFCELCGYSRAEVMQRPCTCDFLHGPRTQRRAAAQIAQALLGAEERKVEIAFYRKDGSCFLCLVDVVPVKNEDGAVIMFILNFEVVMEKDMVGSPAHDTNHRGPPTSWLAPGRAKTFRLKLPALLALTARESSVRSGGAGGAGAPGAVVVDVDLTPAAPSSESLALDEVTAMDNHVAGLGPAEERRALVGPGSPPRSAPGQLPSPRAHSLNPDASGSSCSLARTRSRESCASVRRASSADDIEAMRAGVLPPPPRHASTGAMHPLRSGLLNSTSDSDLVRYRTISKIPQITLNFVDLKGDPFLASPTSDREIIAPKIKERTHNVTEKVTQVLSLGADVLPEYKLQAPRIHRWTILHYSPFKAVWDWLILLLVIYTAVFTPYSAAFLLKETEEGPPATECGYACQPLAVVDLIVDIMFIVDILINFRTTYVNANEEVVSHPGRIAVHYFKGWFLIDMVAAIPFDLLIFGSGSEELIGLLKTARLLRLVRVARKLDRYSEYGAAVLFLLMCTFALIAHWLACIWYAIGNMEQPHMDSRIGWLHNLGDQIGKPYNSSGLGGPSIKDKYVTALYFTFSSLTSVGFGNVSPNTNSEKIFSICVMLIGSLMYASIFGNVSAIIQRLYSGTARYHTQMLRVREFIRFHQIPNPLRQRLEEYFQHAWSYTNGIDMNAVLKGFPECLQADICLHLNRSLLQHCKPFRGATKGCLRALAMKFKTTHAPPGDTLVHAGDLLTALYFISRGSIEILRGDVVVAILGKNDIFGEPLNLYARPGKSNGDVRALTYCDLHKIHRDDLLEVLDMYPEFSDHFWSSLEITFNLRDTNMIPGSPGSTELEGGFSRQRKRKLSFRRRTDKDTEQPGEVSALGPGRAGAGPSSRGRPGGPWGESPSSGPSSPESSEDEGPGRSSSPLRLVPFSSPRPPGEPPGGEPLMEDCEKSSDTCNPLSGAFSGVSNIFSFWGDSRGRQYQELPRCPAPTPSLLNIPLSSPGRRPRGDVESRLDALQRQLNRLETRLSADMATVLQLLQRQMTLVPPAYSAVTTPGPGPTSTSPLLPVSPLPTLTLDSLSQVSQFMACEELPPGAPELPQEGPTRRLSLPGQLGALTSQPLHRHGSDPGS

| Structure (SMILES) | hERG current change (%, negative = inhibition) at 10uM |
| --- | --- |
| CCCC(=O)Nc1cc(Cl)ccc1N1CCN(C(=O)CC)CC1 | -33.1% |
| CC(C)Oc1ccc(C(=O)NCC(=O)N2CCN(S(=O)(=O)/C=C/c3ccccc3)CC2)cc1 | -67.6% |
| CC(=O)O[C@H]1CC[C@@]2(C)[C@@H](CC[C@@H]3[C@@H]2CC[C@]2(C)[C@@H](C(C)(C)O)C[C@@H]32)C1 | 9.09% |
| COc1ccc(-c2c(C)nn3c(N4CCCCCC4)cc(C)nc23)cc1OC | 7.94% |
| O=C(CCCn1c(=O)c2ccccc2n(Cc2ccccc2)c1=O)NCc1ccco1 | -7.47% |
| CC(O)c1nc2ccccc2n1CC(=O)Nc1ccc(F)cc1Cl (stereo not shown) | 14.2% |
| COc1ccc(-c2coc3c(CN4CCOCC4)c(O)ccc3c2=O)cc1 | -21.1% |
| CN(C)CCCOc1cccc(Cl)c1.O=C(O)C(=O)O | -19.5% |
| Cc1cc(C)n2[nH]c(=O)c(N=Nc3cccc(C(F)(F)F)c3)c2n1 | -23.8% |
| Cc1cc(C)nc(SCc2nnc(SCC(=O)Nc3nccs3)n2Cc2ccco2)n1 | -25% |
| COc1ccc(-n2c(CN3CCOCC3)nc3ccccc3c2=O)c(OC)c1 | 22.9% |
| CCOc1ccc(OCC)c(NC(=O)CN2CCN(CC(=O)NC(C)C)CC2)c1.Cl | 9.43% |
| CCn1c(COc2ccc(=O)n(-c3ccccc3)n2)nnc1SCc1ccccc1C | -65.4% |
| OCCC1CN(CC#Cc2ccccc2)CCN1C1CCCC1 (stereo not shown) | -46.2% |
| Cc1ccc(-c2csc(NC(=O)C3=NN(C4CCS(=O)(=O)C4)C(=O)CC3)n2)cc1 (stereo not shown) | -3.9% |
| CC(C)c1cccc(C(C)C)c1OC(=O)[C@H]1OC(C(C)(C)C)=C[C@@H]1c1ccccc1 | -6.97% |
| CCOC(=O)CCc1c(C(=O)OCC)[nH]c(CC)c1C(=O)OCc1ccccc1 | -17.2% |
| COC(=O)c1ccc(C(C(=O)NCc2ccccc2)N(Cc2ccco2)C(=O)c2cnccn2)cc1 (stereo not shown) | -25.4% |
| CCOc1cccc(CN2CCN(c3cccc(C(F)(F)F)c3)CC2)c1O | -46.6% |
| CCn1ccnc1CN1CCCC(C(=O)c2cc(F)ccc2OC)C1 (stereo not shown) | -33% |
| Cc1ccc(-n2ncc3c(NCc4ccccn4)ncnc32)c(C)c1 | -7.46% |
| COc1ccc(-n2c(=S)[nH]c3ccccc32)cc1 | 1.28% |

| Structure (SMILES) | hERG current change (%, negative = inhibition) at 10uM |
| --- | --- |
| Cc1c(NC(=O)/C(C#N)=C/c2ccc(-c3cccc(Cl)c3)o2)c(=O)n(-c2ccccc2)n1C | -24.5% |
| COc1ccc(C(=O)N2CCN(c3cccc(Cl)c3)CC2)cc1S(=O)(=O)NC1CC1 | -63.5% |
| COc1ccc(S(=O)(=O)N2CCCC(C(=O)NCc3ccccc3)C2)cc1 (stereo not shown) | 23.7% |
| CC(C)CNC(=O)NC(=O)COC(=O)c1cc(F)cc(F)c1 | -4.56% |
| CCOc1cc(/C=C(\C#N)C(=O)NCC2CCCO2)ccc1O (stereo not shown) | -3.03% |
| CC(C)CCN1CCN(Cc2cccs2)CC1CCO (stereo not shown) | -10.7% |
| OCCC1CN(Cc2cccn2-c2ncccn2)CCN1Cc1ccc(F)cc1 (stereo not shown) | -73.7% |
| CCOC(=O)c1ccc(NC(=O)COc2cc3oc(=O)c(CC(C)O)c(C)c3cc2Cl)cc1 (stereo not shown) | 13.7% |
| COc1ccc(S(=O)(=O)Oc2ccc(C(=S)N3CCOCC3)cc2OC)cc1 | -0.365% |
| O=C(CN1CCN(C(=O)COc2cccc(F)c2)CC1)Nc1ccc(Cl)c(C(F)(F)F)c1 | -60.6% |
| O=c1c(-c2ccc(Cl)cc2)coc2c(CN3CCCCC3)c(O)ccc12 | -32.7% |
| O=C1CCC(C(=O)N(CCO)Cc2ccccc2)CN1CC1CCCCC1 (stereo not shown) | 11.7% |
| CN1CCN(c2cn[nH]c(=O)c2Cl)CC1 | 15.4% |
| OCC1(CCc2ccccc2)CCN(C/C=C/c2ccccc2)CC1 | -80.9% |
| O=C(Cn1nc(-c2ccccc2F)ccc1=O)NCc1ccc2c(c1)OCO2 | -36.9% |
| CN1CCN(CCC(=O)Nc2ccccc2)CC1 | -5.19% |
| CCOC(=O)c1cc(-c2cc(OC)c(OC)c(OC)c2)nc2c1c(=O)[nH]c(=O)n2Cc1ccccc1 | 1.34% |
| Cc1cc(C)cc(NC(=O)C(OC(=O)c2cc[n+]([O-])cc2)c2ccccc2)c1 (stereo not shown) | -74% |
| Cc1ccc(C)c(N2CCN(C(=O)Cn3cccc3)CC2)c1 | -19% |
| CCCn1c2ccccc2c2cn[nH]c(=O)c21 | 12% |
| O=C(c1ccc2c(c1)OCO2)C1CCCN(Cc2ccc(OC(F)F)cc2)C1 (stereo not shown) | -85.7% |
| COc1ccc(NC(=O)c2cc(-c3ccc(C)o3)nc3ccccc23)c(OC)c1 | 14.9% |

| Structure (SMILES) | hERG current change (%, negative = inhibition) at 10uM |
| --- | --- |
| Cc1cc(-c2ccccc2)nc2cc(C(=O)NCCCn3ccnc3)nn12 | -22.2% |
| C=CCC1(CC=C)CCCN1C(=O)C1CCC(=O)N(CCc2ccccc2)C1 (stereo not shown) | -12.5% |
| O=C(CN1C(=O)CSc2ccc(S(=O)(=O)N3CCCCC3)cc21)NCc1ccccc1Cl | -15.1% |
| COc1cc(C(=O)N2CCN(C/C=C/c3ccccc3)CC2)cc(OC)c1C | -30.2% |
| Cc1cccc(-c2nc(CS(=O)CC(=O)NC3CCCCC3)c(C)o2)c1 (stereo not shown) | -3.93% |
| CCN(C(=O)C1CCN(c2nc(-c3ccc(OC)cc3)no2)CC1)c1ccccc1 | -24.7% |
| Cc1ccc(Cl)cc1NC(=O)COC(=O)C1CCCCC1 | 7.48% |
| CCCc1nc2ccc(NC(=O)c3cccs3)cc2c(=O)n1Cc1ccccc1Cl | 1.8% |
| COc1ccc(CN2CCN(C(=O)c3ccco3)CC2)cc1 | -12.3% |
| O=C(NCc1ccc2c(c1)OCO2)c1ccc(COc2cc(Cl)ccc2Cl)o1 | 11.7% |
| Cc1ccc(S(=O)(=O)NCCC(c2ccccc2)c2ccco2)cc1 (stereo not shown) | 0.23% |
| Cc1c(C)n2c3c(cccc13)CC2 | -0.781% |
| O=C1CCN(CCCc2ccccc2)CCN1CCO | 2.01% |
| COc1ccc(OC)c(N2CC(O)(c3ccccc3)[N+]3=C2SCCC3)c1.[Br-] (stereo not shown) | -72.6% |
| CCOc1cc(C(=O)Nc2ccc(S(=O)(=O)Nc3cc(C)on3)cc2)cc(OCC)c1OCC | -0.904% |
| c1ccc(Cc2nc3ccccc3n2Cc2ccccc2)cc1 | -53.4% |
| COc1ccccc1NC(=O)c1cc(C(=O)O)ccc1C(=O)O | 20.4% |
| CC(C)OC(=O)c1c(N)n(Cc2ccco2)c2nc3ccccc3nc12 | -31.4% |
| Cc1ccc(N(C(=O)c2csnn2)C(C(=O)NC2CCCCC2)c2cccnc2)c(C)c1 (stereo not shown) | -5.38% |
| O=C(O)c1ccc(NCc2cccnc2)c([N+](=O)[O-])c1 | 30% |
| O=C(c1ccc([N+](=O)[O-])o1)N(Cc1nnc(-c2ccccc2Cl)o1)C1CC1 | -20.9% |
| CC(C)c1cc(C(=O)N2CCCC(N3CCN(c4ccc(F)cc4)CC3)C2)no1 (stereo not shown) | -72.1% |

| Structure (SMILES) | hERG current change (%, negative = inhibition) at 10uM |
| --- | --- |
| CN(C)CCNC(=O)NC(=O)c1ccc(Cl)cc1 | -14.7% |
| Cc1ccc(CN2CCN(Cc3c(C)nn(-c4ccc(F)cc4)c3C)CC2CCO)o1 (stereo not shown) | -34.6% |
| Nc1nc(COC(=O)C2CCN(C(=O)c3ccc(Cl)cc3)CC2)nc(Nc2ccccc2)n1 | -67.8% |
| CCOc1ccc(/C=N/NC(=O)CN2CCSCC2)cc1 | 1.7% |
| Cc1occc1-c1nnc(SCC(=O)Nc2ccccc2)n1Cc1ccccc1 | -76.3% |
| O=C(c1ccc(S(=O)(=O)N2CCOCC2)cc1)N1CCc2ccccc2C1 | -4.25% |
| CCN(CC)S(=O)(=O)c1cc(NC(=O)CCNC(=O)c2ccccc2Cl)ccc1C | -11.5% |
| CCC(c1nnnn1Cc1ccc(F)cc1)N1CCN(C2CCCCC2)CC1.Cl (stereo not shown) | -53% |
| COc1nc(N=C(N)N)nc2c(C)cccc12 | -2.93% |
| CCc1ccc(-c2nc3ccc(Br)cc3c(C(=O)O)c2C)s1 | 19.1% |
| Cc1ccccc1C(=O)NC1CCN(Cc2ccccc2)CC1 | -29.1% |
| FC(F)(F)c1nnc2ccc(Sc3ccccn3)nn12 | 17.1% |
| Cc1ccccc1-c1noc(N)c1C#N | 0.198% |
| CCCCCc1ccc(OCCCC[n+]2ccccc2)c(CCCCC)c1.[Cl-] | -66.4% |
| COc1ccc(C(=O)Nc2nc3ccccc3[nH]2)cc1S(=O)(=O)N1CCOCC1 | -70.1% |
| Cc1ccc(S(=O)(=O)Oc2ccc(C(c3c(C)[nH][nH]c3=O)c3c(C)[nH][nH]c3=O)cc2)cc1 | -1.83% |
| CCOC(=O)C1CCN(S(=O)(=O)c2ccc(OC)c(C(=O)N3CCCCCC3)c2)CC1 | -12.5% |
| c1csc(-c2nc(NCCCN3CCOCC3)c3ccccc3n2)c1 | -50.7% |
| CCOC(=O)N1CCN(Cc2nc(N)nc(Nc3ccc(C)cc3)n2)CC1 | -57.2% |
| NC(N)=N/N=C/c1ccc(OS(=O)(=O)c2ccccc2)cc1 | -55.6% |
| Cl.NC(=NC1CCCCC1)c1ccc([N+](=O)[O-])cc1 | -57.2% |
| CCOC(=O)C1CCN(C(=O)C(C)Sc2ccc(Cl)cc2)CC1 (stereo not shown) | -27.9% |
